NTMT1 inhibitor: Primary qHTS for Inhibitors of N-terminal methyltransferase 1 (NTMT1): MTaseGlo Assay | NTMT1 MTase-Glo SAH luminescence, purified enzyme | AID 1645870, 2021 | N-terminal Xaa-Pro-Lys N-methyltransferase 1 (Homo sapiens), Q9BV86 | Potency, µM (highest dose often 114 µM), hits mostly inhibitors | hit rate 2.5% among 59,000; note: nearly all actives have a fitted effect of over 65% in size
Target sequence (Q9BV86 whole entry, looked up): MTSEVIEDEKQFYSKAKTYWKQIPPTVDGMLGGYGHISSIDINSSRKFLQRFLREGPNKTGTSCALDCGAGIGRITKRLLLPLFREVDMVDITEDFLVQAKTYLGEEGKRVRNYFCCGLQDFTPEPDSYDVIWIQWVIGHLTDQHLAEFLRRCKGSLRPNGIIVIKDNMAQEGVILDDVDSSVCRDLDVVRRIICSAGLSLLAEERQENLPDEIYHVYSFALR
GPR32 ag: qHTS for Agonists of Human Resolvin D1 Receptor DRV1; Probable G-protein coupled receptor 32 (Homo sapiens), O75388; CHO-K1 GPR32 beta-arrestin PathHunter luminescence, 90 min; zero percent set by DMSO-only wells; activation, % at 76.9 µM; hit rate 2.5% among 48,000;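 active = activation of at least 60% and not above a set upper limit, about 1 call in 100 departs from these limits; inconclusive = activation of 40% to 60%, or above that upper limit; inactive = activation under 40%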
Target sequence (O75388 whole entry, looked up): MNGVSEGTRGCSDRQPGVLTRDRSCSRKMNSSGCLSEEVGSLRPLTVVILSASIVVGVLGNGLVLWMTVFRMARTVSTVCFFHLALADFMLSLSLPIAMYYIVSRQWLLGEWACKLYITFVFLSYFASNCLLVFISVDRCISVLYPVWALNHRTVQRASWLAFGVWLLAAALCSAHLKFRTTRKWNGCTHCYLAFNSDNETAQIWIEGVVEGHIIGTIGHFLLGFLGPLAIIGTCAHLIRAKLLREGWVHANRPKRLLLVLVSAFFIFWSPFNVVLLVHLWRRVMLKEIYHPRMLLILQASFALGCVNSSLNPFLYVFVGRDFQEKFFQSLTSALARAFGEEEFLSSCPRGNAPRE
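Cells are plated overnight, treated with compounds in DMSO for 90 minutes at 37 °C, and developed with PathHunter detection reagent for 1 hour before luminescence is read; signal reflects beta-arrestin binding to GPR32 in engineered CHO-K1 cells.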
HTT-AS promoter: Primary qHTS for Identification of Small Molecule Activators of Huntingtin-Antisense Promoter Activity | HEK293 HTT-AS promoter firefly luciferase reporter, 24 h; response scale: percent change from vehicle, -100% = no light | Potency, µM (titrated, usually from 57.5 µM), most hits filed as activators | hit rate 0.24% among 48,000 | AID 1508624, 2021; note: nearly all actives have a fitted effect of over 55% in size
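HEK293 cells carrying firefly luciferase reporters were seeded at 2,500 per well in Opti-MEM and cultured for 24 h. They were then treated with compounds at up to 57.5 uM final for 24 h at 37 degrees C before Dual-Glo luminescence readout.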
HTT prom inh: Primary qHTS for Identification of Small Molecule Inhibitors of Huntingtin Promoter Activity; HEK293 HTT promoter firefly luciferase reporter, 24 h; Potency, µM (highest dose often 57.5 µM), actives largely listed as inhibitors; hit rate 0.93% among 48,000; AID 1508623, 2021; note: nearly all actives have a fitted effect of over 50% in size
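Quantitative HTS used concentration series of up to 57.5 uM final on HEK293 luciferase reporter cells, 24 h at 37 degrees C. Readout was Dual-Glo firefly luminescence.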
Hits are given with their value; 0 = inactive; ? = inconclusive; - = no result given; ! = repeats disagree; [ ] = remark or other dose. Most compounds without a hit are left out; they make up all but 4.6% or so of the library. Unless noted, calls come from the whole dose curve; as a rule, active = well fitted curve in the direction sought with a large enough effect; inconclusive = small, poorly fitted or top-dose-only effect, or another doubt; inactive = no such curve, though single readings can be large; an effect the other way counts as inactive or inconclusive.

SMILES	NTMT1 inhibitor	GPR32 ag	HTT-AS promoter	HTT prom inh
Cc1ccc(-c2noc(CCCC(=O)NCc3ccco3)n2)cc1	0	0	0	3.5µM
CC(C)(C)OC(=O)c1ncn2c1C(C)(C)Nc1ccccc1-2	0	-	-	-
CN(C)c1ccc(O)c2c1C[C@H]1C[C@H]3[C@H](N(C)C)C(=O)C(C(N)=O)=C(O)[C@@]3(O)C(=O)C1=C2O	79µM!	0	0	0
Cc1ccccc1NC(=O)CN1C(=O)N/C(=C\c2cn(-c3cccc(C(=O)O)c3)cn2)C1=O	0	-	-	-
CCOc1cc2ncc(C#N)c(Nc3ccc(F)c(Cl)c3)c2cc1NC(=O)C=CCN(C)C	3.8µM	-	0	0
CCCCc1nnc(-c2cnn(C)c2N)n1CCCn1ccnc1	0	-	-	-
CC[C@@H]([C@H](C)O)n1ncn(-c2ccc(N3CCN(c4ccc(OC[C@@H]5CO[C@@](Cn6cncn6)(c6ccc(F)cc6F)C5)cc4)CC3)cc2)c1=O	0	68	0	0
Cn1nnnc1SCCNCc1cc(Br)ccc1OCc1ccccc1Cl	0	75	0	28µM
O=C(CCCc1nc(-c2ccc(Cl)cc2)no1)NCc1ccco1	0	0	0	?
Clc1ccccc1-c1nc(NCc2ccc(-c3cccnc3)cc2)c2ccccc2n1	0	-	-	-
COc1cc(C2c3c(-c4cc(C)ccc4O)n[nH]c3C(=O)N2Cc2ccco2)cc(OC)c1OC (stereo not given)	0	0	0	0
CC(C)C(C(=O)N1CCCC1C(=O)O)N(C)C(=O)C(O)Cc1ccccc1 (stereo not given)	0	-	-	-
COc1cc(O)c2c(=O)c(O)c(-c3ccc(O)c(O)c3)oc2c1	25µM	-	-	-
CCOC(=O)C1CCN(C(=O)Cn2nc(CC)n3c(cc4sccc43)c2=O)CC1	0	0	0	2.8µM
CN(C)CC=CC(=O)Nc1cc2c(Nc3ccc(F)c(Cl)c3)ncnc2cc1O[C@H]1CCOC1	22µM	-	0	?
CCOc1ccc(CCNC(=O)c2cc3sccc3n2Cc2ccc(Cl)c(F)c2)cc1OCC	0	-	-	-
N#Cc1ccc(-c2cnc3[nH]cc(NC(=O)c4cccnc4)c3c2)cc1	0	-	-	-
COc1ccc(N2CCN(c3oc(/C=C/c4ccccc4OC)nc3C#N)CC2)cc1	89µM	0	0	0
Cn1cc(-c2cnn3c(N)c(Br)c([C@@H]4CCCNC4)nc23)cn1	35µM!	-	-	-
COc1cccc(CNC(=O)Cn2c(SCC(=O)Nc3ccc(C)c(C)c3)nc3ccccc32)c1	?	113	0	0
CC(=O)c1cccc(NC(=O)c2nc3ccccc3n(C)c2=O)c1	25µM	62	?	0
COc1cc(C2c3c(-c4c(C)cc(C)cc4O)n[nH]c3C(=O)N2CCO)cc(OC)c1OC (stereo not given)	0	?	0	0
CC1=CC(=O)C2C(C)(C)CCCC2(C)C12CCC1(COC(=O)C1)O2 (stereo not given)	0	-	-	-
Cc1nc(C)c(CN2CCN(C(c3ccc(F)cc3)c3ccc(F)cc3)CC2)nc1C	0	-	-	-
Cc1[nH]c(/C=C2\C(=O)Nc3ccc(S(=O)(=O)N(C)c4cccc(Cl)c4)cc32)c(C)c1C(=O)N1CCN(C)CC1	0	-	-	-
SMILES	NTMT1 inhibitor	GPR32 ag	HTT-AS promoter	HTT prom inh
OCC(CO)(CO)NCC(O)Cn1c2ccc(Cl)cc2c2cc(Cl)ccc21 (stereo not given)	22µM	-	-	-
CN(C)S(=O)(=O)c1ccc(C(=O)NC2CC(=O)N(c3ccc4c(c3)OCCO4)C2)cc1 (stereo not given)	89µM	0	0	0
CN(C)CCn1cc(S(=O)(=O)c2cccc(F)c2)c2cccnc21	0	-	-	-
O=C(CN1CCN(Cc2ccccc2Cl)C1=O)NCCc1ccc(Cl)cc1	0	71	0	0
O=C(Nc1ccc(F)c(C(F)(F)F)c1)Nc1nc(-c2ccncc2)cs1	0	-	-	-
CCOc1ccc(CC(=O)NCCc2sc(-c3cccc(F)c3)nc2C)cc1	0	69	0	?
Fc1ccc(-c2ccc(CNc3nc(-c4ccccc4C(F)(F)F)nc4ccccc34)cc2)cc1	0	-	-	-
Cc1cc(NS(=O)(=O)c2ccc(NC(=O)Cc3ccc(Cl)c(C(F)(F)F)c3)cc2)no1	0	-	-	-
CCc1ccc(OCC(=O)Nc2ncn[nH]2)c(Br)c1	0	0	25µM	0
COc1ccccc1/C=C/c1nc(C#N)c(N2CCCCC2)o1	0	0	0	0
C=C1CC[C@@]2(OC1)O[C@H]1CC3[C@@H]4CC=C5C[C@@H](O)C[C@@H](O[C@@H]6OC[C@H](O)[C@H](O)[C@H]6O[C@@H]6O[C@@H](C)[C@H](O)[C@@H](O)[C@H]6O)[C@]5(C)C4CC[C@]3(C)[C@H]1[C@@H]2C (stereo not given in full)	0[12.6 µM]	-	-	-
Cc1cccc(-n2ncc3c(NC4CCCC4)ncnc32)c1	?	114	?	0
CCCCC(=O)N1CCC(C(=O)Nc2ccc([S+](=O)([O-])Nc3nccs3)cc2)CC1	0	-	-	-
CCSc1nc2c([nH]c3ccccc32)c(=O)n1-c1ccc(F)cc1	0	79	0	0
CCn1ccc2c(OCC(=O)Nc3ccccc3C(F)(F)F)cccc2c1=O	0	85	0	?
CCOc1ccc(NC(=O)NCCCN2CCN(c3ccc(F)cc3)CC2)cc1	0	0	?	0
Cc1ccc(Nc2nc(C(N)=O)c(NC(=O)c3ccccc3Br)s2)cc1	?	61	0	0
COC(=O)Nc1nc2ccc(S(=O)c3ccccc3)cc2[nH]1 (stereo not given)	0	0	0	0
Cc1ccc(-c2cc(C(=O)Nc3ccc(C#N)cc3)c3ccccc3n2)cc1C	0	-	-	-
O=C(CN1CCN(Cc2ccccc2F)C1=O)NCc1ccccc1	0	0	0	0
Cc1ccc(S(=O)(=O)N(CC(O)Cn2c3ccccc3c3ccccc32)c2cccc(C(=O)N(C)C)c2)cc1 (stereo not given)	0	0	0	0
O=C(Nc1cccc(Cl)c1)c1c(NC(=O)C(F)(F)F)sc2c1CCCC2	8.9µM	0	0	1.8µM
CC(C)n1cnc2c(-c3cnc(N)nc3)nc(N3CCOCC3)nc21	0	-	-	-
Cc1ccc(S(=O)(=O)N(CC(O)Cn2c3ccccc3c3ccccc32)c2cccc(C(N)=O)c2)cc1 (stereo not given)	0	86	0	?
CNC1CCC(N(Cc2cccc(-c3ccncc3)c2)C(=O)c2sc3ccccc3c2Cl)CC1 (stereo not given)	35µM!	-	0	0
SMILES	NTMT1 inhibitor	GPR32 ag	HTT-AS promoter	HTT prom inh
CCc1ccc(NC(=O)c2ccc(Cn3nc(N4CCN(c5ccccc5)CC4)ccc3=O)o2)cc1	?	0	0	?
COc1ccccc1CNC(=O)Cn1c(-c2cccs2)cc2cc(F)ccc21	0	103	0	0
CCOc1ccc(C(=O)NCCc2sc(-c3ccc(OC)c(OC)c3)nc2C)cc1	?	0	0	0
CCOc1ccc(CCNC(=O)Cn2c(-c3cccs3)cc3cc(F)ccc32)cc1OCC	0	112	0	?
COCCN1C(=O)c2[nH]nc(-c3c(C)cc(C)cc3O)c2C1c1cccc(O)c1 (stereo not given)	0	85	0	?
COc1ccccc1N1CCN(C(=O)c2oc3ccccc3c2N)CC1	-	71	-	-
CCN(CC)CCCn1c(-c2ccccc2)nc2c(NCc3ccccc3)nc(C)nc21	0	-	-	-
COc1ccc(-c2nc(C)c(CCNC(=O)c3c(F)cccc3F)s2)cc1	0	80	0	0
Cc1ccc(C(C)C)c(O)c1	0	0	0	0
CC(C)(CC(=O)NCc1ccc(Cl)cc1Cl)CC1=NS(=O)(=O)c2ccccc2N1	0	110	0	20µM
CCOc1ccc(-c2nc(-c3cccc4c3CCC4NCCO)no2)cc1OCC (stereo not given)	0	-	-	-
Cc1cc(C)cc(Nc2cc(C)nc3nncn23)c1	0	0	0	0

Screening results as filed in PubChem BioAssay.
